Reference: PubChem BioAssay AID1159580 (chemical genetic matrix, 2015)
The campaign covered roughly 5,500 compounds. About 2,000 (36%) were called active. Roughly 18% stayed inconclusive and do not appear here. Cut-off read from the data, not from the text of the source: active = normalized growth mostly below about 0.91 (no sharp cut-off); inconclusive = no clear call, values can overlap the other calls; inactive = mostly above about 0.92. This is one part of the list.

Test: chemical genetic growth profiling, strain panel (AID 1159580);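 note: tested at 20 µM; growth read once vehicle control cultures reached saturation at 30 °C; 1 = growth at the plate median or of vehicle wells; lower values mean less growth of the strain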
Conditions: S. cerevisiae deletion strains, growth OD

Measured: normalized growth

C[N+]1(C)C[C@H](O)[C@H](C(=O)[O-])C1
inactive: locus YAL013W, strain DEP1, hits give low values 1.01 | locus YAL021C, strain ccr4, hits give low values 0.996 | locus YAL026C, strain drs2, hits give low values 1.03 | locus YAL030W, strain snc1, hits give low values 1.01 | locus YBL061C, strain skt5, hits give low values 1.01 | locus YBR009C, strain hhf1, hits give low values 1.05 | locus YBR021W, strain FUR4, hits give low values 1.01 | locus YBR023C, strain chs3, hits give low values 1.02 | locus YBR171W, strain sec66, hits give low values 1.03 | locus YBR229C, strain ROT2, hits give low values 1.01 | locus YBR231C, strain swc5, hits give low values 1.02 | locus YBR279W, strain paf1, hits give low values 1.01 | locus YCL011C, strain gbp2, hits give low values 1.02 | locus YCL016C, strain dcc1, hits give low values 1.02 | locus YCL029C, strain bik1, hits give low values 0.996 | locus YCL061C, strain MRC1, hits give low values 1.02 | locus YCL069W, strain vba3, hits give low values 1.01 | locus YCR088W, strain abp1, hits give low values 1.01 | locus YDL005C, strain med2, hits give low values 1.01 | locus YDL035C, strain GPR1, hits give low values 1.01 | locus YDL040C, strain nat1, hits give low values 1.01 | locus YDL074C, strain BRE1, hits give low values 1.02 | locus YDL101C, strain DUN1, hits give low values 1.02 | locus YDL134C, strain PPH21, hits give low values 1.01 | locus YDL185W, strain tfp1, hits give low values 0.995 | locus YDL192W, strain arf1, hits give low values 1 | locus YDR001C, strain nth1, hits give low values 1.01 | locus YDR069C, strain doa4, hits give low values 1.03 | locus YDR101C, strain arx1, hits give low values 0.988 | locus YDR137W, strain rgp1, hits give low values 1.01 | locus YDR150W, strain NUM1, hits give low values 1.01 | locus YDR159W, strain sac3, hits give low values 1.02 | locus YDR162C, strain NBP2, hits give low values 1.01 | locus YDR195W, strain ref2 1.03 | locus YDR297W, strain sur2, hits give low values 1.01 | locus YDR318W, strain mcm21, hits give low values 1.01 | locus YDR334W, strain swr1, hits give low values 1.02 | locus YDR335W, strain msn5, hits give low values 1.01 | locus YDR388W, hits give low values 1.01 | locus YDR392W, strain spt3, hits give low values 0.996 | locus YDR502C, strain sam2, hits give low values 0.994 | locus YEL003W, strain gim4, hits give low values 1.02 | locus YEL037C, strain rad23, hits give low values 1.01 | locus YEL061C, strain CIN8 (second series), hits give low values 1.01 | locus YEL061C, strain CIN8, hits give low values 1 | locus YER015W, strain faa2, hits give low values 1.01 | locus YER016W, strain bim1, hits give low values 1.01 | locus YER110C, hits give low values 0.992 | locus YER111C, strain swi4, hits give low values 1.02 | locus YER155C, strain BEM2 (second series), hits give low values 1.05 | locus YER155C, strain BEM2, hits give low values 1 | locus YER167W, strain BCK2, hits give low values 1.01 | locus YFR010W, strain ubp6, hits give low values 1.02 | locus YGL078C, strain dbp3, hits give low values 0.999 | locus YGL086W, strain mad1, hits give low values 0.968 | locus YGL167C, strain pmr1, hits give low values 1.02 | locus YGL173C, strain kem1, hits give low values 1.02 | locus YGL227W, strain vid30, hits give low values 1.01 | locus YGL240W, strain doc1, hits give low values 1.04 | locus YGL248W, strain PDE1, hits give low values 1.01 | locus YGL253W, strain hxk2, hits give low values 1.03 | locus YGR078C, strain PAC10, hits give low values 1.01 | locus YGR135W, strain pre9, hits give low values 1 | locus YGR229C, strain SMI1, hits give low values 1.01 | locus YGR252W, strain gcn5, hits give low values 0.992 | locus YHR013C, strain ard1, hits give low values 0.999 | locus YHR027C, strain rpn1, hits give low values 1.01 | locus YHR030C, strain SLT2, hits give low values 1.01 | locus YHR079C, strain IRE1 (second series), hits give low values 1 | locus YHR094C, strain hxt1, hits give low values 0.993 | locus YHR129C, strain ARP1, hits give low values 1.01 | locus YHR142W, strain chs7, hits give low values 0.98 | locus YHR200W, strain rpn10, hits give low values 0.995 | locus YIL066C, strain RNR3, hits give low values 1.01 | locus YIL073C, strain SPO22, hits give low values 1.1 | locus YIL125W, strain kgd1, hits give low values 0.996 | locus YIR030C, strain dcg1, hits give low values 0.995 | locus YJL092W, strain hpr5, hits give low values 1.01 | locus YJL095W, strain BCK1 (second series), hits give low values 1.01 | locus YJL095W, strain BCK1, hits give low values 1.01 | locus YJL115W, strain asf1, hits give low values 1.02 | locus YJL129C, strain trk1, hits give low values 1.01 | locus YJL134W, strain LCB3, hits give low values 1 | locus YJL154C, strain vps35, hits give low values 1.01 | locus YJL164C, strain tpk1, hits give low values 1.01 | locus YJL166W, strain qcr8, hits give low values 1.01 | locus YJL168C, strain set2, hits give low values 1 | locus YJL187C, strain SWE1 (second series), hits give low values 1.02 | locus YJL187C, strain SWE1, hits give low values 1.01
